697 NFkB inh – inhibitors of the PMA/ionomycin-induced NF-kB reporter in 697 B cells; AID 435022; 697 B-cell NF-kB luciferase reporter, 16 h; actives 0.33% (n = 330,000); inhibition, % at 4 µM; in the data active means inhibition above about 35%
SMARCA2 activ – SMARCA2 function activation, primary screen; MG213 cells, MMTV-luciferase reporter, dexamethasone, overnight; activation, % at 9.1 µM; AID 652017; actives 1% (n = 370,000); in the data active means activation above about 7.8%;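 further: 0% = vehicle wells and 100% = reference activator wells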
Gli-Sufu block – Gli-Sufu pathway antagonism. Sufu-KO-LIGHT fibroblasts, Gli luciferase reporter luminescence. inhibition, % at 5 µM. actives 0.74% (n = 340,000);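 active means inhibition above about 55%, limit read from the data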;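 further: 0% = DMSO-treated cells and 100% = wells with medium but no cells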
Jurkat NFkB inh – lowers PMA/ionomycin-induced NF-kB signal in Jurkat cells; inhibition, % at 4 µM; actives 0.53% (n = 330,000); PMA/ionomycin-induced NF-kB luciferase reporter, luminescence; in the data active means inhibition above about 50%
esBAF inh – inhibitors of esBAF chromatin remodeling in mouse ES cells | Bmi1-luciferase knock-in reporter, 24 h; 100% = twice the neutral-well signal | reporter increase, % at 12.5 µM | actives 2% (n = 350,000) | AID 602393; in the data active means activation above about 40%;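 further: 0% = median of the plate's neutral control wells and 100% = double that signal; a rise in the Bmi1 reporter signal indicates esBAF inhibition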
Numbers without * were called inactive; . = no result shown. Sampled rows, rich in hits. Any-hit rate of the full collection: about 3.3%.

SMILES | 697 NFkB inh | SMARCA2 activ | Gli-Sufu block | Jurkat NFkB inh | esBAF inh
Cc1c(C(=O)O)[nH]c2c1C(=O)CC(c1ccc(C(C)(C)C)cc1)C2 (stereo not drawn) | -12 | -2 | 1 | 0 | 40
CCn1c(=O)n(CC)c2cc(N3CCCC3)c(NC(=O)c3ccccc3OC)cc21 | -16 | -3 | 20 | -2 | -9
O=C(C[C@H]1CC[C@@H]2[C@H](COC[C@@H](O)CN2Cc2ccccc2F)O1)N[C@H]1CCN(Cc2ccccc2)C1 | . | . | . | . | 0
COc1ccc(-c2nn(Cc3ccccc3)cc2C(=O)N2CCN(c3ccccn3)CC2)cc1OC | 3 | 0 | 0 | 0 | 6
COCC(=O)N(C)C[C@H]1Oc2ncc(Br)cc2C(=O)N([C@H](C)CO)C[C@@H]1C | . | . | . | . | 1
C[C@H]1CN([C@@H](C)CO)C(=O)c2cc(NC(=O)Cn3cnnn3)ccc2O[C@H]1CN(C)C(=O)Nc1ccc(F)cc1 | . | . | . | . | -2
CC(=O)Nc1cccc(-c2csc(Nc3cc(C)ccn3)n2)c1 | -190 | 5 | -73 | -114 | 48*
COCC(=O)N(C[C@H]1N[C@H](CO)[C@@H]1c1ccc(C2=CCCC2)cc1)C(C)C | . | . | . | . | 2
Brc1cc2c(cc1/C=N/Nc1nc3ccccc3s1)OCO2 | -134 | -2 | -77 | -86 | 68*
Cc1nc2ccccc2n1Cc1ccccc1 | -12 | -2 | 20 | 6 | 0
Cc1ccc(S(=O)(=O)NCC[C@H]2CC[C@@H](NC(=O)c3cnccn3)[C@@H](CO)O2)cc1 | . | . | . | . | -1
COc1cccc2c1C(=O)c1c(O)c3c(c(O)c1C2=O)CC(O)(C(=O)CO)CC3OC1CC(N(C)C)C(O)C(C)O1 (stereo not drawn) | . | -11 | 85* | . | .
CCC(C)Sc1cc(-c2nc3ccc(C)cn3c2NCc2ccccc2)ccc1OC (stereo not drawn) | . | -7 | 66* | . | -23
CCN1CCN(Cc2ccc(NC(=O)c3ccc(C)c(NC(=O)c4ccc5n[nH]nc5c4)c3)cc2C(F)(F)F)CC1 | 1 | 1 | 2 | -13 | -8
CCCC(=O)Nc1ccc2c(c1)OC[C@H](C)N(Cc1ccccn1)C[C@H](C)[C@H](OC)CN(C)C2=O | . | . | . | . | 1
CC(=O)N(C)C[C@@H]1Oc2ncc(C#C[C@H](C)O)cc2C(=O)N([C@@H](C)CO)C[C@H]1C | . | . | . | . | 4
CNC[C@@H]1Oc2cc(C#CC3CCCC3)ccc2S(=O)(=O)N([C@H](C)CO)C[C@H]1C | . | . | . | . | -2
Cc1ccc(/C(N)=N/OC(=O)/C=C/c2ccccc2)cc1 | -18 | 2 | -12 | -16 | 50*
C=CCn1c(N)c(C(=O)NCCC2=CCCCC2)sc1=S | -19 | 0 | -28 | -60 | 47*
O=[N+]([O-])c1ccc2[nH]c(O)c(N=Nc3ccc(F)cc3)c2c1 | -18 | -2 | -3 | 18 | -5
O=C(CN1CCCCC1)c1c[nH]c2ccccc12 | 1 | 0 | 9 | -12 | 0
Cc1ccc2nc(NC(=O)/C=C/c3ccc4c(c3)OCO4)sc2c1 | 3 | -1 | 47 | 3 | .
CC1CCc2nc(NC(=O)Cc3cccs3)sc2C1 (stereo not drawn) | -101 | 3 | -78 | -105 | 58*
Cc1ccsc1C(=O)OCC(=O)Nc1sccc1C(N)=O | -55 | 3 | -62 | -43 | 88*
C[C@@H]1CN([C@H](C)CO)S(=O)(=O)c2ccc(C#Cc3ccc(F)cc3)cc2O[C@@H]1CN(C)C(=O)c1ccccn1 | . | . | . | . | -8
SMILES | 697 NFkB inh | SMARCA2 activ | Gli-Sufu block | Jurkat NFkB inh | esBAF inh
N/C(=N\N=C\c1ccc(O)c(O)c1)c1nonc1N | -57 | 5 | -14 | -31 | 65*
CNc1nc(N)c([N+](=O)[O-])c(Nc2cccc(F)c2)n1 | -14 | -1 | -7 | -3 | .
CCSc1nnc(Nc2ccccc2)s1 | -25 | 3 | -8 | -47 | 58*
Cc1cccc(C(=O)OCC(=O)N2CCCCCC2)c1C | -90 | 7 | -27 | -41 | 64*
COCC(=O)Nc1ccc2c(c1)C(=O)N(C)C[C@@H](OC)[C@@H](C)CN(C(=O)c1cnccn1)[C@@H](C)CO2 | . | . | . | . | -4
Cc1cc2c(n1-c1ccc(Cl)cc1)CC(C)(C)CC2=O | 17 | 0 | -4 | 10 | -3
N#Cc1ccc(CSc2ccccn2)c(Cl)c1 | -9 | 2 | -23 | -25 | 9
COc1ccc2cc3cc(C(=O)N(C)C4CCCCC4)oc3nc2c1 | -213 | . | -69 | -136 | 51*
Oc1ccccc1OCc1nc2ccccc2s1 | -66 | 7 | 6 | -113 | 41*
COCn1c(COc2ccc3ccccc3c2)nc2ccccc21 | -96 | 5 | 14 | -81 | 79*
CC(=O)Oc1ccc(/C=C2/CCc3ccccc3C2=O)cc1 | -140 | 1 | 41 | -111 | 52*
Cc1ccc(-c2nc3ccccc3s2)cc1NC(=S)NC(=O)/C=C/c1ccco1 | -222 | -1 | -1 | -112 | 65*
